To fix the notation:
B1: PhoQ; a variant is named by its letters at X, in order, P23837 (parent)
chain: MKKLLRLFFPLSLRVRFLLATAAVVLVLSLAYGMVALIGYSVSFDKTTFRLLRGESNLFYTLAKWENNKLHVELPENIDKQSPTMTLIYDENGQLLWAQRDVPWLMKMIQPDWLKSNGFHEIEADVNDTSLLLSGDHSIQQQLQEVREDDDDAEMTHSVAVNVYPATSRMPKLTIVVVDTIPVELKSSYMVWSWFIYVLSANLLLVIPLLWVAAWWSLRPIEALAKEVRELEEHNRELLNPATTRELTSLVRNLNRLLKSERERYDKYRTTLTDLTHSLKTPLXXLQXXLRSLRSEKMSVSDAEPVMLEQISRISQQIGYYLHRASMRGGTLLSRELHPVAPLLDNLTSALNKVYQRKGVNISLDISPEISFVGEQNDFVEVMGNVLDNACKYCLEFVEISARQTDEHLYIVVEDDGPGIPLSKREVIFDRGQRVDTLRPGQGVGLAVAREITEQYEGKIVAGESMLGGARMEVIFGRQHSAPKDE

The full ranking holds about 140,000 sequences; the median of “enrichment ratio after two sorts for PhoP signalling” is about 0, and the highest 2% start at about 11. For the sample, the highest values were picked, then their nearest neighbours and some sequences at random.

In the experiment the parent is B1. The experiment can be described thus: enrichment ratio after two sorts for PhoP signalling (ratio (wild type AVST 3.29)); higher = more functional. The following applies: with PhoP (E. coli).
Turning to HQTQ, the enrichment ratio was not above 0.25.
KFHQ: the enrichment ratio is not above 0.25.
Consider PSSG, for which the enrichment ratio is not above 0.25.
Take AGQH: the enrichment ratio was not above 0.25.
Take HPFG: the enrichment ratio is not above 0.25.
As to NWHP, the enrichment ratio was not above 0.25.
As to LKHK, the enrichment ratio is not above 0.25.
As for FCCM, the enrichment ratio is not above 0.25.
Under TSCM stands 25.8; under RSCM, not above 0.25.
Under VSCK stands not above 0.25; under NSCM, not above 0.25.
Under VCCM stands 13.1; under MMCM, not above 0.25; under VSCM, 13.1.
On to LCCM, for which the enrichment ratio was not above 0.25.
As for KSCM, the enrichment ratio was not above 0.25.
As to KCCM, the enrichment ratio was not above 0.25.
Take FSCM: the enrichment ratio amounted to 16.6.
For the variant LKST, the enrichment ratio is not above 0.25.
With GVIN, the enrichment ratio was not above 0.25.
As to MQIN, the enrichment ratio was not above 0.25.
Under QHSN stands not above 0.25.
Under YAPD stands not above 0.25; under QLGK, 3.11.
Under MDFQ stands not above 0.25; under YSCM, 12.8; under VNCM, 4.53.
Regarding YRCM, the enrichment ratio is not above 0.25.
Under SSCK stands 4.35.
Take SSCM: the enrichment ratio came out at 19.
With YSCK, the enrichment ratio is not above 0.25.
For AINP, the enrichment ratio is not above 0.25.
Take SWTQ: the enrichment ratio is not above 0.25.
In the case of AGMH, the enrichment ratio came out at 26.
Under AHMH stands not above 0.25; under RGMH, not above 0.25.
Consider THMH, for which the enrichment ratio stood at 13.2.
Under NHMH stands not above 0.25; under AGWR, not above 0.25; under AYMH, not above 0.25.
With TGMH, the enrichment ratio amounted to 14.5.
Turning to HGMH, the enrichment ratio was not above 0.25.
As for PWRH, the enrichment ratio was not above 0.25.
As for DSMV, the enrichment ratio was not above 0.25.
Regarding ALNP, the enrichment ratio was not above 0.25.
As for ILLI, the enrichment ratio was not above 0.25.
As to IWRF, the enrichment ratio is not above 0.25.
Regarding LDDP, the enrichment ratio is not above 0.25.
Consider AICF, for which the enrichment ratio was 13.5.
Under NICF stands not above 0.25.
Regarding AKCF, the enrichment ratio stood at 1.73.
For NHCF, the enrichment ratio is not above 0.25.
NMCF: the enrichment ratio is not above 0.25.
In the case of MMCF, the enrichment ratio was not above 0.25.
Take PLCF: the enrichment ratio was not above 0.25.
Under ALCF stands 13.2.
With WICF, the enrichment ratio is not above 0.25.
For THCF, the enrichment ratio was found to be 17.5.
AMCF: the enrichment ratio was determined as 12.3.
Regarding SHCF, the enrichment ratio was found to be 7.35.
For IASH, the enrichment ratio is not above 0.25.
Under FYVH stands not above 0.25; under ESKG, not above 0.25.
Consider WMCQ, for which the enrichment ratio was not above 0.25.
With VWMT, the enrichment ratio is not above 0.25.
As to PQSG, the enrichment ratio is not above 0.25.
On to VPYN, for which the enrichment ratio is not above 0.25.
As for AAPG, the enrichment ratio was not above 0.25.
For DMIH, the enrichment ratio was not above 0.25.
With MFGN, the enrichment ratio was not above 0.25.
For the variant SKAI, the enrichment ratio is 14.
In the case of SKFA, the enrichment ratio was not above 0.25.
Turning to SQAI, the enrichment ratio was 15.1.
As to IQAI, the enrichment ratio was not above 0.25.
As to WLAI, the enrichment ratio is not above 0.25.
On to VLAI, for which the enrichment ratio was not above 0.25.
For SAAI, the enrichment ratio came to 7.86.
Turning to SKPA, the enrichment ratio is not above 0.25.
On to SLAI, for which the enrichment ratio came out at 15.7.
As for YGYC, the enrichment ratio was not above 0.25.
Under YRGI stands not above 0.25; under YDSS, not above 0.25.
As to AHPL, the enrichment ratio is not above 0.25.
In the case of RPNK, the enrichment ratio was not above 0.25.
As to SFLE, the enrichment ratio is not above 0.25.
In the case of NELE, the enrichment ratio was not above 0.25.
Take QELE: the enrichment ratio is not above 0.25.
Under SEVE stands 6.62; under KYLE, not above 0.25.
In the case of KSLE, the enrichment ratio was not above 0.25.
Regarding DPLE, the enrichment ratio is not above 0.25.
Take SSLE: the enrichment ratio is 12.
For SQLE, the enrichment ratio was found to be 16.5.
With SPLE, the enrichment ratio was not above 0.25.
Regarding FELE, the enrichment ratio was found to be 20.4.
In the case of SELE, the enrichment ratio stood at 21.5.
Under LDMG stands not above 0.25.
Take LDRD: the enrichment ratio is not above 0.25.
Under SKTY stands not above 0.25.
Turning to FKIR, the enrichment ratio is not above 0.25.
Under PKAM stands not above 0.25.
Take NVYD: the enrichment ratio is not above 0.25.
For IGIE, the enrichment ratio is not above 0.25.
Regarding KYVT, the enrichment ratio was not above 0.25.
Turning to PQLS, the enrichment ratio is not above 0.25.
On to PYIW, for which the enrichment ratio was not above 0.25.
On to GYLE, for which the enrichment ratio is not above 0.25.
Take YTLE: the enrichment ratio came to 3.23.
Take LTLE: the enrichment ratio is not above 0.25.
For WQLE, the enrichment ratio was not above 0.25.
Turning to GTLE, the enrichment ratio was determined as 14.3.
Turning to GQLE, the enrichment ratio was 14.3.
As for TWHD, the enrichment ratio is not above 0.25.
For YYAE, the enrichment ratio is not above 0.25.
Regarding KCKS, the enrichment ratio was not above 0.25.
As for HTMI, the enrichment ratio was 1.06.
Under WRCP stands not above 0.25; under FWNS, not above 0.25; under AVCC, 8.73.
Under AVTM stands 12.4; under AVAM, 3.19; under AVWM, not above 0.25.
For the variant AVWR, the enrichment ratio is not above 0.25.
As for AVMH, the enrichment ratio amounted to 11.8.
For AVCK, the enrichment ratio was 16.2.
Under AVGM stands 3.94; under AVTH, 9.18; under AVSH, 12.4.
Under AVPM stands 1.53; under AVCV, 5.84; under MFGF, not above 0.25.
For the variant LYKG, the enrichment ratio is not above 0.25.
With ASIY, the enrichment ratio stood at 3.82.
Under VFVG stands not above 0.25; under DYAM, not above 0.25; under DHDS, not above 0.25.
Under NVCG stands not above 0.25; under AVCG, 16; under FVCM, 2.91.
On to AVCH, for which the enrichment ratio came out at 13.
Under AVTI stands 10.4.
As for NVCM, the enrichment ratio was not above 0.25.
Under TVAH stands 3.22.
Take PVCG: the enrichment ratio was not above 0.25.
For NVCH, the enrichment ratio was not above 0.25.
AVAT: the enrichment ratio was not above 0.25.
With AVAH, the enrichment ratio stood at 13.4.
Consider AVCM, for which the enrichment ratio was 15.4.
Turning to DWKH, the enrichment ratio was not above 0.25.
Under QWAC stands not above 0.25.
Turning to PYDI, the enrichment ratio is not above 0.25.
With SRND, the enrichment ratio was not above 0.25.

Values taken from a collection of fitness landscapes (doi:10.1126/science.1257360).
